Mm-Cpn inhibitor: Inhibitors of TCP-1 ring complex (TRiC) of Methanococcus maripaludis (MmCpn): qHTS | purified Mm-Cpn ATPase, ADP Transcreener TR-FRET | Potency, µM (highest dose often 76.9 µM), without a hit: at the highest dose activity, negative = inhibition, usual class: inhibitors | actives 0.031% (n = 330,000) | AID 504842, 2011; note: potency is the fitted concentration of half-maximal effect; nearly all actives have a fitted effect of over 80% in size
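TR-FRET (320 nm excitation; 590 and 665 nm emission) reports ADP made from 10 uM ATP by 25 nM enzyme; compounds were preincubated 10 min, reaction run 30 min, both at 37°C.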
CCT modulator: High-Throughput Screening for Modulators of Cytosolic Chaperonin Activity; purified chaperonin ATPase assay, HTRF ADP detection, 30 min; activity change, % (concentration not given with the values), hits read low; actives 0.3% (n = 360,000); AID 651819, 2012; in the data active = activity change below about -30%
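ATPase activity: ADP formed was measured by HTRF Transcreener (665/615 nm ratio) after 30 min at 37 deg C with 10 uM ATP. Compounds screened at one 76 uM concentration against 40 or 20 nM TRiC in Tris pH 7.4/KCl/MgCl2/DTT buffer.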
Sfp PPTase inh: qHTS Assay for Inhibitors of Bacillus subtilis Sfp phosphopantetheinyl transferase (PPTase); 4'-phosphopantetheinyl transferase ffp (Bacillus subtilis), Q9F4F7; actives 3.5% (n = 310,000); Biochemical Sfp PPTase activity, qHTS; Potency, µM, for the others: largest response in the series, negative = inhibition, usual class: inhibitors;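 note: the enzyme is Sfp with the accession as filed and its product quenches rhodamine fluorescence; potency is the fitted concentration of half-maximal effect; 0% = enzyme reaction without inhibitor and -100% = no enzyme wells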
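Step 1, compound plus 15 nM Sfp-PPTase, 15 min, room temperature. Step 2, add rhodamine-CoA (5 uM) and BHQ-2-YbbR (12.5 uM). Step 3, read 525/598 nm fluorescence at 0 and 30 min.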
VDR inh: Inhibitors of the vitamin D receptor (VDR): qHTS; Potency, µM, for the others: max response, negative = inhibition, most hits filed as inhibitors; AID 504847, 2011; VDR-SRC2-3 peptide fluorescence polarization, 2 h; actives 0.93% (n = 400,000); Vitamin D3 receptor (Homo sapiens), P11473; note: potency is the fitted concentration of half-maximal effect
Target sequence (P11473 whole entry, looked up): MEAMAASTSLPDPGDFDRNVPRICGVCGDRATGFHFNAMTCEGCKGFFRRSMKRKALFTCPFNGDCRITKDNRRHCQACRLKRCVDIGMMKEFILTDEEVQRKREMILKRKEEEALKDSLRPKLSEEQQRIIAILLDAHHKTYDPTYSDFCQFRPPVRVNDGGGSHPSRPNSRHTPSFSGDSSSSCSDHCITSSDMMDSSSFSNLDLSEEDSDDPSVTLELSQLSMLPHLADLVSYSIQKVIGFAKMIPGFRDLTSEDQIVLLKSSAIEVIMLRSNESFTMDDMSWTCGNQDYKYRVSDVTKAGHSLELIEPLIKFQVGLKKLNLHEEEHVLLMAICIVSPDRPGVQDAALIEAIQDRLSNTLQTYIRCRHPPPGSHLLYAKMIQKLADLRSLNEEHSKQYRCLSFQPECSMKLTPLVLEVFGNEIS
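Inhibition of the VDR/SRC2-3 peptide interaction is quantified by fluorescence polarization. Compounds (23 nl, pintool) incubate with the reagents for 2 hours at ambient room temperature.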
PLK1 PBD inh: qHTS for Inhibitors of PLK1-PDB (polo-like kinase 1 - polo-box domain): Primary Screen. actives 2.8% (n = 360,000). Potency, µM, without a hit: max response, negative = inhibition, hits mostly inhibitors. Serine/threonine-protein kinase PLK1 (Homo sapiens), P53350. Plk1 PBD binding of FITC phosphopeptide, fluorescence polarization; note: potency is the fitted concentration of half-maximal effect; series mostly up to about 57 µM; nearly all actives have a fitted effect of over 65% in size
G9a inh: qHTS Assay for Inhibitors of Histone Lysine Methyltransferase G9a. Histone-lysine N-methyltransferase EHMT2 (Homo sapiens), Q96KQ7. AID 504332, 2011. actives 8.8% (n = 350,000). G9a H3K9 monomethylation, AlphaScreen, 2 h. Potency, µM (highest dose often 102 µM), for inactives: at the highest dose activity, negative = inhibition, actives largely listed as inhibitors; note: potency is the fitted concentration of half-maximal effect; nearly all actives have a fitted effect of over 75% in size
Target sequence (Q96KQ7 913-1193 limits assumed): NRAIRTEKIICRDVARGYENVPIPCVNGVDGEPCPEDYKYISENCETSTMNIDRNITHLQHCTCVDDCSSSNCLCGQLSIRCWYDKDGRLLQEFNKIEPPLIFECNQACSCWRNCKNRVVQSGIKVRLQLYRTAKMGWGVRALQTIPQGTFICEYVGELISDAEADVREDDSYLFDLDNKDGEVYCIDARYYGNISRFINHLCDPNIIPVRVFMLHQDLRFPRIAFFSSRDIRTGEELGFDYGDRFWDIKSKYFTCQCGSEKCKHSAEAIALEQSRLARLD
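AlphaScreen detection with an anti-monomethyl H3K9 antibody quantified product after a 2 h room-temperature reaction containing 500 nM biotinylated H3K9 peptide, 20 µM SAM and 20 nM enzyme, which had been preincubated 15 min with compound.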
Starred values were filed as active, the others as inactive; ? = inconclusive; . = no result given; [ ] = another dose, or the depositor's remark. This is a sample that favours compounds with a hit; in the whole collection about 10% have one here. Unless noted, calls come from the whole dose curve; as a rule, active = well fitted curve in the direction sought with a large enough effect; inconclusive = small, poorly fitted or top-dose-only effect, or another doubt; inactive = no such curve, though single readings can be large; an effect the other way counts as inactive or inconclusive. Unless noted, % is set by controls: 0 for no effect and ±100 for the full control effect.

SMILES	Mm-Cpn inhibitor	CCT modulator	Sfp PPTase inh	VDR inh	PLK1 PBD inh	G9a inh
Cc1cc(Br)ccc1SCC(=O)OCC(=O)NC1CC1	-5%	-1	15%	-18%	-12%	79µM*
O=C(NCCCN1CCCC1=O)c1ccc2c(=O)n(-c3ccc(F)cc3)c(=S)[nH]c2c1	1%	.	-6%	.	.	32µM*
O=C(O)CCc1c(C(=O)O)[nH]c2cc(Cl)cc(Cl)c12	.	.	11%	-21%	.	.
CC(C)c1ccc(N2C(=O)CSC23C(=O)N(Cc2ccccc2F)c2ccccc23)cc1 (stereo unspecified)	.	.	.	3%	.	7%[59 µM]
CC(C)(C)C1CCc2c(sc(NC(=O)c3cc(C4CC4)on3)c2C#N)C1 (stereo unspecified)	0%	-1	-24%	?	?	79µM*
COc1cc(C(=S)N2CCOCC2)ccc1OS(=O)(=O)c1ccc(C)cc1	-2%	0	9%	8%	-9%	13%[59 µM]
Cc1cccc(NC(=O)CSc2cn(CC(=O)N3CCCC3)c3ccccc23)c1C	.	.	.	0%	.	-17%[59 µM]
CCc1cccc(NC(c2nnc(-c3ccccc3)o2)c2ccc(F)cc2Cl)c1 (stereo unspecified)	.	.	.	6%	.	5%[59 µM]
O=C(CSc1nc2ccccc2c(=O)[nH]1)c1ccc(O)cc1O	2%	1	-12%	4%	4%	?
O=C1C(N2CCOCC2)=C(n2nnc3ccccc32)C(=O)c2ccccc21	0%	-1	-24%	-1%	-28%	40µM*
Cc1ccc(CNc2nc(C)c(C(=O)N(C)C)s2)cc1	-5%	-1	4%	-17%	-14%	-30%
Cc1c(Cl)cccc1NC(=O)CSc1nc(=O)[nH]c2c1CCC2	.	.	.	8%	.	22%[59 µM]
c1csc(-c2nn3c(Cn4cnc5ccccc54)nnc3s2)c1	-2%	-2	-85%	-37%	21µM*	?
Cc1cc(C)n(-c2nc(N(c3ccccc3)c3ccccc3)nc(-n3nc(C)cc3C)n2)n1	-2%	-2	50µM*	-2%	-6%	20%[59 µM]
CC(C)Sc1nc(-c2ccccc2)cc(=O)[nH]1	0%	1	?	-28%	?	35µM*
O=c1c(-c2ccc(F)cc2)nc2cnc(N3CCOCC3)nc2n1CCc1ccccc1	.	.	1%	-2%	.	8%[0.501 µM]
O=C1/C(=C/c2ccccc2)SC(=S)N1CCCC(=O)N1CCCCC1CCO (stereo unspecified)	1%	1	-17%	-10%	-23%	15%[0.0925 µM]
CCOc1ccc(CCNC(=O)CN2N=C(c3ccccc3)CCC2=O)cc1OCC	.	.	.	-3%	.	6%[59 µM]
CN(CCOc1ccc(Cl)cc1)CC(O)c1ccccc1 (stereo unspecified)	-2%	0	-19%	-10%	1%	3.5µM*
CSCC[C@H](NC(=O)[C@H](CC(C)C)NC(=O)[C@H](Cc1c[nH]c2ccccc12)NC(=O)[C@H](CCC(N)=O)NC(=O)[C@@H](NC(=O)[C@H](Cc1ccccc1)NC(=O)[C@H](CC(=O)O)NC(=O)[C@H](CCC(N)=O)NC(=O)[C@H](C)NC(=O)[C@H](CCCNC(=N)N)NC(=O)[C@H](CCCNC(=N)N)NC(=O)[C@H](CO)NC(=O)[C@H](CC(=O)O)NC(=O)[C@H](CC(C)C)NC(=O)[C@H](Cc1ccc(O)cc1)NC(=O)[C@H](CCCCN)NC(=O)[C@H](CO)NC(=O)[C@H](Cc1ccc(O)cc1)NC(=O)[C@H](CC(=O)O)NC(=O)[C@H](CO)NC(=O)[C@@H](NC(=O)[C@H](Cc1ccccc1)NC(=O)[C@@H](NC(=O)CNC(=O)[C@H](CCC(N)=O)NC(=O)[C@H](CO)NC(=O)[C@@H](N)Cc1cnc[nH]1)[C@@H](C)O)[C@@H](C)O)C(C)C)C(=O)N[C@@H](CC(N)=O)C(=O)N[C@H](C(=O)O)[C@@H](C)O	.	.	8%	3%	.	.
CC(=NNC(=O)c1cc(C)nc2ccccc12)c1ccc(N2CCOCC2)cc1	-2%	0	.	-8%	-4%	.
Cc1ccc2c(C)c(C(=O)N(Cc3ccc(N(C)C)cc3)Cc3ccco3)oc2c1C	.	.	.	15%	.	11µM*
COc1ccc(OCc2ccc(-c3nc(C#N)c(N4CCN(C)CC4)o3)o2)cc1	.	.	.	0%	.	18µM*
CCN(C(=O)CSc1nc2cc(C(=O)O)ccc2c(=O)n1Cc1ccccc1)c1ccccc1	0%	-4	-7%	-4%	-15%	1%
Cc1cc(C(=O)NCCc2ccc(S(=O)(=O)NC(=O)NN3CCCCCC3)cc2)no1	.	.	?	-7%	.	0%[59 µM]
SMILES	Mm-Cpn inhibitor	CCT modulator	Sfp PPTase inh	VDR inh	PLK1 PBD inh	G9a inh
CC1=NN(c2ccccc2)C(=O)/C1=C/c1cccs1	-2%	-1	-20%	79µM*	17µM*	32µM*
CC(Sc1nnc(-c2cccs2)n1N)C(=O)NCC1CCCO1 (stereo unspecified)	?	1	.	-4%	-1%	50µM*
O=c1c2oc3nc4c(cc3c2ncn1CCCc1ccccc1)CCCC4	1%	-32*	-11%	2%	11%	.
Oc1c(Br)cc(/C=N/Nc2ccc(Cl)nn2)cc1Br	-1%	-1	?	-24%	?	40µM*
CCCCCC(=O)NC(Cc1ccc(OC)c([N+](=O)[O-])c1)C(=O)O (stereo unspecified)	-2%	1	-2%	?	21µM*	1%
Cc1ccc(-c2nc(-c3nccc4ccccc34)oc2-c2ccccc2)cc1	-1%	-1	-20%	-9%	-25%	27%
CCN(CC)S(=O)(=O)c1cccc(C(=O)Nc2sc3c(c2C#N)CCC(C)C3)c1 (stereo unspecified)	.	.	.	5%	.	22%[59 µM]
CCSc1nnc(NC(=O)C(C)(C(F)(F)F)C(F)(F)F)s1	-5%	-1	-5%	-4%	-16%	?
CCCN1CCC(=NNc2ccc(S(N)(=O)=O)cc2[N+](=O)[O-])CC1	-4%	0	6%	-28%	-2%	14µM*
CCCCCCCCCCCCCC[C@@H](O)[C@@H](O)[C@@H](N)CO	.	.	?	67%	.	.
Cc1ccc(Cl)cc1NC(=O)Cn1nnc2sc3c(c2c1=O)CCC(C(C)(C)C)C3 (stereo unspecified)	.	.	.	5%	.	-5%[59 µM]
COC(=O)c1cc(C(=O)NCC2CCCCC2)cc([N+](=O)[O-])c1	0%	-1	-14%	-17%	-7%	-3%
Cc1ccc(Nc2nc(-c3ccc(C)cc3)c(CC(=O)O)s2)cc1	-2%	-3	-12%	-11%	-16%	35µM*
CCc1nnc(NC(=O)CN2CCN(c3nc(-c4ccccc4)cs3)CC2)s1	0%	-4	2%	-5%	-11%	50µM*
Cc1cc(C(=O)CSc2nnc(-c3ccc(F)cc3)o2)c(C)n1CC1CCCO1 (stereo unspecified)	1%	0	-22%	7%	0%	-4%[2.33 µM]
COc1ccc(NC(=O)C2CCN(S(=O)(=O)c3ccc(N4CCCC4=O)cc3)CC2)cc1OC	-2%	-1	5%	-8%	-12%	10%
